# Results: the supplement of paper PMC3334620
# Over roughly 33,000 sequences, “E-score (-0.5 to 0.5)” has its median near -0.0059; the highest 2% begin near 0.26. This is one part of a sample in which the highest values are shown more often than they occur.
# Biological target: T1, Cin5 (UniProt P40917)
# T1 sequence: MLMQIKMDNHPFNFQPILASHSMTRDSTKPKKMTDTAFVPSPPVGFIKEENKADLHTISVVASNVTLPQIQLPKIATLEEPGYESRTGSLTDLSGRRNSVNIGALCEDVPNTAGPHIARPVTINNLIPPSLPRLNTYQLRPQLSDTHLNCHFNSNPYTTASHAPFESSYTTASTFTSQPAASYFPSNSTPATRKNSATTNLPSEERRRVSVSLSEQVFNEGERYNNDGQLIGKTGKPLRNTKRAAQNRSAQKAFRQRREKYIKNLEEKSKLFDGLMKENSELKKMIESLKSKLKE
# Test: PBM E-score (8-mer binding enrichment) (E-score (-0.5 to 0.5)); higher = stronger / more preferred TF binding
# Conditions: protein concentration: 100 nM; construct: GST-full length
# Protocol: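 Universal 'all 10-mer' protein binding microarrays (Agilent AMADID 015681) probed with GST-tagged S. cerevisiae TFs (full-length or DBD) made by in vitro transcription/translation (PURExpress), about 100-200 nM. Bound TF was detected with fluorescent anti-GST. Each ungapped 8-mer (which stands for itself and its reverse complement) is scored by the PBM enrichment score (E-score), a modified Wilcoxon-Mann-Whitney statistic from -0.5 to +0.5, computed with the Universal PBM Analysis Suite. Scale: above 0.35 generally sequence-specific binding.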
row,Sequence,PBM E-score
1,AGTAATCA,0.312
2,CGTCCCAC,-0.0257
3,GTCGCGAC,0.317
4,ATAATAAC,0.206
5,CATCGATG,0.0124
6,GATAAGCC,0.0299
7,GGCCAACA,-0.0942
8,AACGGGAG,-0.0138
9,CGGAGACC,-0.167
10,AGATGATG,0.27
11,ATTAATCA,0.263
12,ATTTTTCC,-0.0233
13,GTAATCAA,0.392
14,AATGCATT,0.259
15,AATCGCTA,-0.0414
16,GAACGTTA,-0.104
17,AACGCTAT,0.0739
18,GATATAAA,0.0539
19,ATTAATGC,0.19
20,ATATAGAT,0.207
21,CAATAGGC,-0.0915
22,ACGTTTCG,-0.0249
23,ACGTATCA,0.156
24,CCTTGAGC,-0.155
25,GTGATGAA,0.0186

row,Sequence,PBM E-score
1,GATTACAC,0.233
2,AAGATTCT,-0.106
3,CAGTTGCA,-0.123
4,GCACTCCA,-0.111
5,CTAAGCCA,-0.074
6,ATCACATA,0.291
7,CTGCTTTA,0.278
8,AAAATCAG,0.00782
9,CTCGTAAG,0.304
10,AGCTTACT,0.201
11,CAACCGTC,-0.179
12,GATTAAGA,0.104
13,CGACATAG,0.00383
14,ATCATGAT,0.098
15,CAGACGAA,0.286
16,ATTAGTCG,0.193
17,TAGATCGA,0.0888
18,GAATATTA,0.274
19,CAGGTCCC,-0.187
20,AAGAGTTA,-0.0309
21,GCACTTTA,-0.0367
22,ACTCCTGG,-0.216
23,CAACCGCG,0.269
24,ATTAAATA,0.274
25,GCGATTCA,0.0512

row,Sequence,PBM E-score
1,GTAGATTA,0.232
2,GTTAGCTA,0.0147
3,AATTACGT,0.278
4,AATGTTCT,-0.0398
5,ATTACAGA,0.0804
6,TAATAATA,0.274
7,GAACAAAC,0.226
8,ATTGGGGA,0.00734
9,CATATTAG,0.16
10,GTTGCTTA,0.338
11,ATACTTCA,0.129
12,ATTACTAG,0.105
13,GAATCCAA,0.0873
14,ATCGCCCA,-0.11
15,CAACCGCA,0.0315
16,CGTGTTGA,-0.0277
17,ATCAATTC,0.044
18,AGAGAGCC,-0.283
19,CGAGTTCA,-0.0225
20,AATATTGC,0.235
21,CAAATGGA,-0.0888
22,ATACTTCG,0.129
23,ATAAATTC,0.0845
24,CCACTTAA,0.0597
25,ACAATAAC,0.143

row,Sequence,PBM E-score
1,GATCGTAA,0.116
2,CATGATTC,-0.0303
3,ATAACGTC,0.0919
4,CGACTGGA,-0.167
5,GATCGTTA,0.0193
6,CTATACTA,0.198
7,CGTAGACG,-0.217
8,ACATAAAG,0.00631
9,ACCAATTA,0.266
10,AGTATTAC,0.27
11,ATAATCAG,0.285
12,ATTCATTA,0.122
13,CAACCCGG,-0.222
14,CTCGATTA,0.264
15,ATTGATTC,0.128
16,GCTTAAGA,-0.0654
17,AACACTGA,0.271
18,TATAACAA,0.295
19,AACCCGAC,0.0291
20,GATCTCAA,0.112
21,AACATGTC,0.0503
22,ATGACATA,0.296
23,ACAACATA,0.268
24,AAATGATT,0.294
25,ATGATAGA,-0.0131

row,Sequence,PBM E-score
1,CATATAGG,0.0225
2,AGGCGGAA,-0.0282
3,AATGGAAC,0.103
4,ATTTTGTG,0.139
5,AACCCTGA,0.131
6,GAAGCAGC,-0.162
7,CACCTCTA,0.0362
8,CTATTAAG,-0.041
9,GATCATAA,0.241
10,AGCGGCTG,-0.125
11,GAGCGAGA,0.166
12,GGACATCA,0.0421
13,AACGCGCG,0.276
14,AACCCTTA,0.168
15,CTTATGTC,0.219
16,ACAATACT,0.237
17,CTTACATA,0.358
18,CTGCTGAA,-0.212
19,CTTGCGTC,-2e-05
20,GAATATCA,0.174
21,GGTACGTA,-0.032
22,CTAGATAA,0.0277
23,AAGCCTGG,-0.072
24,ATATGATA,0.314
25,AATTAATA,0.341

row,Sequence,PBM E-score
1,GCCAATTA,0.155
2,CCTCGGGA,-0.13
3,AAGCTAGA,-0.0103
4,AATAAGCG,0.109
5,CCATGTAG,-0.00831
6,AAAAATCT,0.0604
7,ACGCTTAC,0.269
8,TGGTCGAA,-0.242
9,GTGCTAAA,0.00722
10,AAACCGCA,-0.142
11,TACGGGAA,-0.108
12,ACCTAATC,0.311
13,AAGTACTG,-0.0282
14,ATAACGTA,0.313
15,CTTATCAC,0.0488
16,CATTACGA,0.127
17,ATAACGCC,0.0372
18,CCGGCTTC,0.0218
19,TCGGCAGA,-0.0269
20,AGATTAGA,-0.0761
21,CATTATCC,0.276
22,CAGGGCGC,-0.0291
23,GTATAAGA,0.0464
24,ACGCCTTG,-0.0542
25,AATGGCTA,0.274

row,Sequence,PBM E-score
1,AGTAATGG,0.162
2,AATATCGG,0.179
3,CTCAGATC,0.0619
4,AATTATCA,0.251
5,ATTGTCGC,0.0313
6,GATAATCC,0.17
7,ATAGTAGA,0.139
8,CGTGTTGC,-0.119
9,TATATGAA,0.129
10,GAATGATA,0.291
11,AAATACTA,0.112
12,ATAGTCAC,0.129
13,ATATCTCA,0.277
14,AGTACGAA,0.167
15,AAAAATTG,-0.0306
16,ATCCCTAA,-0.19
17,GCTACGGA,-0.165
18,AACATAAC,0.223
19,ACTACCAC,0.017
20,ATATACTA,0.318
21,TGACATCA,0.356
22,CTTACGAC,0.103
23,TACCTTCA,-0.0369
24,GATCCCCC,-0.426
25,ATTAAATG,0.245

row,Sequence,PBM E-score
1,CCGTAATA,0.203
2,AACAGCCG,-0.0368
3,TAAAATTA,0.178
4,AAGACAAC,0.274
5,ATCCCGCC,0.0426
6,AAATTACC,0.123
7,ATTATCCA,0.122
8,ATATACTC,0.209
9,GAACTCAC,-0.014
10,ATAATACA,0.35
11,AAACGCTG,-0.139
12,AGATTACA,0.286
13,GAATCCTA,0.0175
14,CTAAACTC,-0.0293
15,AATAAGCA,0.176
16,AGAGACTC,-0.0094
17,GAGAACAA,0.269
18,AGTTGAAT,0.259
19,CCGGTACA,-0.00292
20,AGTAATCC,0.243
21,ATCAATAG,0.0422
22,ACCTAAGC,0.327
23,GTCACACA,0.0464
24,GTTACTAA,0.168
25,CGTTTCCA,0.0865

row,Sequence,PBM E-score
1,AGACAATG,-0.00251
2,ACGCCTGC,-0.234
3,CGCTTACG,0.379
4,TCTAAACA,-0.115
5,ATAATTTA,0.332
6,ATAGATTG,0.224
7,ATTAGTAG,0.0962
8,CGTGATTC,-0.0445
9,CGAGATTA,0.244
10,AAATGAAA,0.266
11,ATAATCCA,0.225
12,ATTTGGTA,0.252
13,ATACCTAC,0.046
14,GTTATAGA,-0.0531
15,TGTATAAA,0.114
16,AATGTAAA,0.19
17,CTCCATTA,-0.0341
18,CAGAGCAC,-0.123
19,CTCAACAA,0.197
